# Experimental data published in PubChem BioAssay (NCATS).
# Values without a mark were called inactive. Records with an inconclusive call do not appear. Activity calls are given as the source filed them. Unless noted, calls come from the whole dose curve; as a rule, active = well fitted curve in the direction sought with a large enough effect; inconclusive = small, poorly fitted or top-dose-only effect, or another doubt; inactive = no such curve, though single readings can be large; an effect the other way counts as inactive or inconclusive.
# Experiments:
# [1] = qHTS Assay for Identifying Gametocytocidal Compounds (AID 743244); note: potency is the fitted concentration of half-maximal effect; conditions: P. falciparum 3D7 stage III-V gametocytes, alamarBlue, 72 h; max response: stronger effect = lower value
# Summary of the method: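 3D7 gametocytes, stages III–V, 20,000/well; cpd 72 h, 37 °C/5% CO2; + alamarBlue 24 h; fluor. Ex 525/Em 598.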
# [2] = AP1 Signaling Pathway (AID 357; active = well fitted curve in either direction with a large enough effect, not every such curve was filed as active;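 note: ME-180 reporter cells stimulated with EGF at its EC50 level; % is set by controls: 0 for no effect and ±100 for the full control effect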); conditions: ME-180 (cervical carcinoma) AP-1-bla reporter, EGF-induced, beta-lactamase ratio, 5 h; at 7.69 µM (top of the series) unless noted
# Summary of the method: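 AP-1-bla ME-180 cells, Opti-MEM + 0.5% dialyzed FBS, plated overnight 37 °C. Cpd titration + EC50 EGF, 5 h 37 °C. CCF4 2.5 h RT; ex 405, em 460/530 ratio → %activity, AC50.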
# [3] = NFAT Signaling Pathway (AID 444; active = well fitted curve in either direction with a large enough effect, not every such curve was filed as active;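 note: carbachol stimulus at about its EC50 of 1 µM final; % is set by controls: 0 for no effect and ±100 for the full control effect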); conditions: Jurkat NFAT-bla M1, carbachol, beta-lactamase ratio, 5 h; at 7.69 µM (top of the series) unless noted
# Summary of the method: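 Jurkat cells carrying an NFAT-driven β-lactamase reporter and co-transfected muscarinic M1 receptor were treated with compound plus carbachol (1 uM final, an EC50 level) for 5 h at 37 °C. CCF4 loading followed for 1 h at RT; 460/530 nm ratio gave %activity.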
# [4] = target: Cytochrome P450 3A4 (Homo sapiens) (UniProt P08684); experiment: qHTS Assay for Activators of Cytochrome P450 3A4 (AID 885); note: nearly all actives have a fitted effect of over 65% in size
# Sequence of Cytochrome P450 3A4 (Homo sapiens) (P08684 whole entry, looked up): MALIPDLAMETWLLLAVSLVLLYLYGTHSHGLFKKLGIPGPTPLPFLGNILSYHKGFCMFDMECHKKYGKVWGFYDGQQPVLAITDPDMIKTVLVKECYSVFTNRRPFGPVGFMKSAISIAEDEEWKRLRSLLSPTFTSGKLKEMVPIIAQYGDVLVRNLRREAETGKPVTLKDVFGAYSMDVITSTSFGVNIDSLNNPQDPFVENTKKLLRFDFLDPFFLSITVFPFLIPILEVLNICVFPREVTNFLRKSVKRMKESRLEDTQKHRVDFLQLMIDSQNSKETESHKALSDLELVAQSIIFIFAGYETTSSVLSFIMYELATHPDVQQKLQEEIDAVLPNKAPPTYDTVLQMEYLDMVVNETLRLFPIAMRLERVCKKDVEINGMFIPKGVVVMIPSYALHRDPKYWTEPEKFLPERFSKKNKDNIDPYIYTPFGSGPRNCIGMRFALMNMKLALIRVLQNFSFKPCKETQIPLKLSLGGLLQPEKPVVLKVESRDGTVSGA
# Summary of the method: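 Human CYP3A4 (20 nM) with Luciferin-PPXE at 25 uM (its KM) in 200 mM KPO4; 10 min compound preincubation, then NADPH regeneration and 60 min reaction at RT. Luciferin read by luminescence; normalized to 57 uM ketoconazole full inhibition.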
# [5] = target: Cytochrome P450 2C9 (Homo sapiens) (UniProt P11712); experiment: qHTS Assay for Inhibitors and Substrates of Cytochrome P450 2C9 (AID 883); note: potency is the fitted concentration of half-maximal effect; nearly all actives have a fitted effect of over 60% in size
# Sequence of Cytochrome P450 2C9 (Homo sapiens) (P11712 whole entry, looked up): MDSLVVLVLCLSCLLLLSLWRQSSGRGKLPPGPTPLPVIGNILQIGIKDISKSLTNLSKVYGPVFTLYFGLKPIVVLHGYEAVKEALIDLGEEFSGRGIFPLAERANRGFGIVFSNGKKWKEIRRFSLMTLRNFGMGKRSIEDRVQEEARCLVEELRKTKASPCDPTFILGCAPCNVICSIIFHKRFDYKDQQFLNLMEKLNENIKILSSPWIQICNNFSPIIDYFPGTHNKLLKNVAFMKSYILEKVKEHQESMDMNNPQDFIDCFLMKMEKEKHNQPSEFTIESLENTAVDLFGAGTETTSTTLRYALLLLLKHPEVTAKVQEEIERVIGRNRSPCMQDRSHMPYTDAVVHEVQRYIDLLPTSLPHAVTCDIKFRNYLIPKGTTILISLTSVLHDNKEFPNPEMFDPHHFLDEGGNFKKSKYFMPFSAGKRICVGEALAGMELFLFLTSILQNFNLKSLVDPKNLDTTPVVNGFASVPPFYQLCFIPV
# Summary of the method: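 A luminogenic readout tracked human CYP2C9 (10nM) converting deoxyluciferin (100uM, at KM) in 25mM KPO4 during 60 min at 37C with regenerated NADPH. Values normalized to 57uM sulphaphenazole as complete inhibition.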
smiles,measurement,setting,value
CN1CC[C@H](CN2c3ccccc3Sc3ccccc32)C1,Potency,[1],18.7 µM (active)
O=C1c2ccccc2C(=O)C1c1ccc2ccccc2n1,"activity change, negative = inhibition",[2],13% [at 17.2 µM]
same,"activity change, negative = inhibition",[3],21.8% [at 17.2 µM]
same,outcome,[4],inactive
COc1ccc2[nH]cc(CCNc3ncnc4ccc(-c5cccc(C#N)c5)cc34)c2c1,Potency,[5],0.0631 µM (active)
